# Experimental data as given in the supplement of paper PMC9925115.
# Where a name gives a salt, the structure may show the parent alone. ± gives the uncertainty stated by the source.
# Tested on: FLX1
# Assay: cell viability z-score within plate (CellTiter-Glo), mean of 3 biological replicates; higher = higher viability relative to plate (less growth inhibition)
# Conditions: 2 µM; time (hr): 120
# Description: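 FLX1 fibrolamellar carcinoma cells (DNAJB1-PRKACA fusion), 600 cells/well in 384-well plates, treated with a Selleck kinase inhibitor library (L1200) at 2 uM for 5 days (120 hr); viability by CellTiter-Glo. A z-score was computed within each plate and averaged over three biological replicates.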
row,Compound,cell viability z-score within plate
1,COc1cc2nccc(Oc3ccc(NC(=O)NC4CC4)c(Cl)c3)c2cc1C(N)=O [Lenvatinib (E7080)],-0.399 ± 0.11
2,Cn1ncc(Cl)c1-c1cc(C(=O)N[C@H](CN)Cc2ccc(F)c(F)c2)oc1Cl,-0.657 ± 0.15
3,Nc1nc(N)c(N=O)c(OCC2CCCCC2)n1,0.662 ± 0.19
4,CC1(C)CNc2cc(NC(=O)c3cccnc3NCc3ccncc3)ccc21 [Motesanib Diphosphate (AMG-706)],0.0691 ± 0.21
5,NC1(Cc2ccc(Cl)cc2)CCN(c2ncnc3[nH]ccc23)CC1,-0.404 ± 1.4
6,C=CC(=O)Nc1cccc(Nc2nc(Nc3ccc(Oc4ccnc(C(=O)NC)c4)cc3)ncc2F)c1,0.519 ± 0.21
7,O=C1NC(=O)C(=Cc2ccc(-c3ccc(F)cc3)o2)S1 (stereo in doubt),0.244 ± 0.32
8,CC(=O)Nc1cccc(-n2c(=O)n(C3CC3)c(=O)c3c(Nc4ccc(I)cc4F)n(C)c(=O)c(C)c32)c1,0.929 ± 0.43
9,Cc1ccc(Nc2nccc(N(C)c3ccc4c(C)n(C)nc4c3)n2)cc1S(N)(=O)=O,-0.43 ± 0.49
10,Cc1ccc(S(=O)(=O)/C=C/C#N)cc1,0.177 ± 0.63
11,CNc1nc(Nc2cnn([C@H]3CCN(C4COC4)C[C@@H]3F)c2Cl)ncc1C(F)(F)F,-0.856 ± 0.51
12,CC(C)n1nc(-c2ccc3oc(N)nc3c2)c2c(N)ncnc21,0.871 ± 0.17
13,COCCOc1ccc2c(c1)ncn2-c1ccc2cccc(N3CCC(N)CC3)c2n1,0.546 ± 0.4
14,CN(C)Cc1cccc(N/C(=C2\C(=O)Nc3cc(C(N)=O)ccc32)c2ccccc2)c1,-0.208 ± 0.31
15,Cn1cc(-c2ccc3ncc(Cc4ccc5ncccc5c4)n3n2)cn1,0.137 ± 0.93
16,O=C(c1ccc(Nc2nccc(-c3cc4ccccc4s3)n2)cc1)N1CCC(N2CCCC2)CC1 [IKK-16 (IKK Inhibitor VII)],0.237 ± 0.33
17,CC(C)(C)c1nc(-c2cccc(NS(=O)(=O)c3c(F)cccc3F)c2F)c(-c2ccnc(N)n2)s1,0.0787 ± 0.036
18,C[C@@H](NC(=O)c1ncnc(N)c1Cl)c1ncc(C(=O)Nc2cc(C(F)(F)F)c(Cl)cn2)s1,0.647 ± 0.28
19,COc1cc2c(Nc3ccc(NC(=O)c4ccccc4)cc3)ncnc2cc1OCCCN1CCOCC1,0.281 ± 0.48
20,C=CC(=O)Nc1ccc2ncnc(Nc3cccc(Br)c3)c2c1,-1.55 ± 0.85

row,Compound,cell viability z-score within plate
1,C#Cc1cccc(Nc2ncnc3cc(OCCOC)c(OCCO)cc23)c1,-0.584 ± 1.3
2,C=CC(=O)Nc1cccc(Nc2nc(Nc3ccc(NC4CN(CCF)C4)cc3OC)ncc2C(F)(F)F)c1,-0.00318 ± 1.3
3,COc1cc(Nc2ncc(F)c(Nc3ccc4c(n3)NC(=O)C(C)(C)O4)n2)cc(OC)c1OC,0.701 ± 0.4
4,Clc1ccc(C2(c3ccc(-c4cn[nH]c4)cc3)CCNCC2)cc1,0.815 ± 0.24
5,COc1cc2ncnc(Nc3ccc(F)c(Cl)c3)c2cc1OCCCN1CCOCC1 [Gefitinib (ZD1839)],-1.17 ± 1.2
6,CNC(=O)c1cc(Oc2ccc(NC(=O)Nc3cc(C(C)(C)C)nn3-c3ccc4ncccc4c3)c(F)c2)ccn1 [Rebastinib (DCC-2036)],0.382 ± 0.34
7,COc1cc2c(c(OC)c1OC)-c1c(cc3c(c1OC)OCO3)CC(C)C(C)C2 (stereo not given) [Schisandrin B (Sch B)],0.407 ± 0.2
8,CCN1CCN(Cc2ccc(C(=O)Nc3ccc(C)c(Oc4ccc5c(c4)CC(=O)N5)c3)cc2C(F)(F)F)CC1,0.226 ± 0.35
9,C[C@@H](Oc1cc(-n2cnc3ccc(CN4CCN(C)CC4)cc32)sc1C(N)=O)c1ccccc1C(F)(F)F,0.737 ± 0.18
10,C=CCc1ccc(O)c(-c2ccc(O)c(CC=C)c2)c1 [Honokiol],0.237 ± 0.16
11,C[C@@H](Oc1cc(-c2cnn(C3CCNCC3)c2)cnc1N)c1c(Cl)ccc(F)c1Cl,0.281 ± 0.54
12,COC(=O)c1ccc2c(c1)NC(=O)/C2=C(\Nc1ccc(N(C)C(=O)CN2CCN(C)CC2)cc1)c1ccccc1 [Nintedanib (BIBF 1120)],0.242 ± 0.43
13,Nc1nc(Nc2ccc(S(N)(=O)=O)cc2)nn1C(=O)c1c(F)cccc1F,-2.24 ± 0.22
14,COc1cc2ncnc(Nc3ccc(F)c(Cl)c3)c2cc1NC(=O)/C=C/CN1CCCCC1,0.26 ± 0.81
15,O=C1NC(=O)C(c2cnc3ccccn23)=C1c1cn2c3c(cc(F)cc13)CN(C(=O)N1CCCCC1)CC2,1.17 ± 1.1
16,Oc1ccc(-c2nc(-c3ccc(F)cc3)c(-c3ccncc3)[nH]2)cc1,-1.48 ± 1.1
17,O=c1ccc2ccc(O)c(O)c2o1 [Daphnetin],1.53 ± 0.8
18,Cc1c(NC(=O)c2ccc(C(C)(C)C)cc2)cccc1-c1cn(C)c(=O)c(Nc2ccc(C(=O)N3CCOCC3)cc2)n1,0.367 ± 0.26
19,Cc1[nH]nc2ccc(-c3cncc(OC[C@@H](N)Cc4ccccc4)c3)cc12,0.657 ± 0.13
20,O=C(Nc1cccc(Cl)c1)Nc1ncc(CCNc2ncnc3ccsc23)s1 [SNS-314 Mesylate],-2.37 ± 0.38
